Only some compounds are listed: those with a hit (about 3% of all), similar ones and a draw of the others.
SENP8 block-1: blocks human SENP8 cleavage of Nedd8 substrate; Q96LD8; recombinant SENP8, Nedd8 substrate fluorescence; inhibition, % at 20 µM; hit rate 0.64% among 360,000; AID 602440; in the data active means inhibition mostly above about 40%, no sharp cut-off; inactive means mostly below about 27%
Target sequence (Q96LD8 whole entry, looked up): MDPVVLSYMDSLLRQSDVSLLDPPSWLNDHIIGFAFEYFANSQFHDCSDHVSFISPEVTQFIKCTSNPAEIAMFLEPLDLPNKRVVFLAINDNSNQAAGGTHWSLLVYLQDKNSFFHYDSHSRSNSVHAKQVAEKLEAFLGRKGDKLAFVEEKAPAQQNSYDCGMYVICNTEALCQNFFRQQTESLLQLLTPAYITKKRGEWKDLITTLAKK
SENP6 inh: inhibitors of human SENP6 protease; Q9GZR1; inhibition, % at 10 µM; hit rate 1.8% among 330,000; Recombinant SENP6 catalytic domain, aminoluciferin luminescence;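 active means inhibition above about 50% at the single tested dose, limit read from the data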;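 further: plate controls were DMSO wells with enzyme for no effect and DMSO wells lacking enzyme for full effect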
Target sequence (Q9GZR1 628-1112 limits assumed): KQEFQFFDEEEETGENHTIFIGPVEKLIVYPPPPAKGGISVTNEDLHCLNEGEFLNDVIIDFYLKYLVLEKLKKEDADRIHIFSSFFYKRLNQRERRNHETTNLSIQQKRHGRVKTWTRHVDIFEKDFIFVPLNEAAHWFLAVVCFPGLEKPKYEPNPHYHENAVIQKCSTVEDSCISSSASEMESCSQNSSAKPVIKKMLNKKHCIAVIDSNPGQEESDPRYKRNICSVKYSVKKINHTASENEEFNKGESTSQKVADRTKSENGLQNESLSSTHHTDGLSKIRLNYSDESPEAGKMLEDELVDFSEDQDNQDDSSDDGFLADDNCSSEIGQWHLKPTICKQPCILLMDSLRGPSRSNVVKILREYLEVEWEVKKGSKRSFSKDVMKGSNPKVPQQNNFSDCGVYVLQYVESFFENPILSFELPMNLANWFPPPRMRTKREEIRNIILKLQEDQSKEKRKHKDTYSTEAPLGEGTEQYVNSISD
SENP7 inh: inhibitors of human SENP7 protease; Q9BQF6; recombinant SENP7, Z-RLRGG-aminoluciferin luminescence, 40 min; inhibition, % at 5 µM; hit rate 1.5% among 330,000; AID 434973;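 active means inhibition above about 50% at the single test dose, limit read from the data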;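 further: plate controls were DMSO with enzyme for no effect and no enzyme buffer wells for full effect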
SENP8 block-2: SENP8 protease inhibition | Q96LD8 | purified SENP8, Z-RLRGG-aminoluciferin cleavage, luminescence | inhibition, % at 10 µM | hit rate 1.2% among 330,000 | AID 2540; in the data active means inhibition above about 50%
PPC-1+TRAIL kill: kills PPC-1 cancer cells in the presence of TRAIL. PPC-1 cells + TRAIL, ATPLite viability luminescence. cell killing (% activity), % at 4 µM or 5 µM. hit rate 0.41% among 220,000. AID 1443;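 active means cell killing above 50% in the first pass at 4 µM, then a duplicate retest at 5 µM averaging 50% or more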;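 further: plate controls were cells with TRAIL plus DMSO for no effect and medium-only wells lacking cells for full effect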
C8 TRAIL sens: sensitizes caspase-8 expressing cells to TRAIL; NB7+C8 cells + TRAIL, ATPlite viability luminescence; inhibition (viability loss, TRAIL sensitization), % at 10 µM; hit rate 1% among 360,000;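 active means compounds causing at least 50% loss of cell viability in the single-dose screen, relative to plate controls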
* = called active by the depositor; . = no result shown.

SMILES | SENP8 block-1 | SENP6 inh | SENP7 inh | SENP8 block-2 | PPC-1+TRAIL kill | C8 TRAIL sens
O=C(NC1CCCCC1)c1[nH]c(C(F)(F)F)nc1-c1ccccc1 | 17.2 | . | . | . | . | -13.4
O=S1(=O)CCOC[C@H](Cc2ccccc2)N1Cc1cccc(C(F)(F)F)c1 | 13.8 | -16.8 | -2.7 | -6.7 | . | 7.8
CN(Cc1ccc(OC(F)F)cc1)C(=O)c1cccc(S(=O)(=O)N2CCN(c3ccccc3)CC2)c1 | 8.1 | . | . | . | . | 14.7
COc1cc(/C=C2/C(=O)N(c3ccc(Br)cc3)N=C2C)cc(OC)c1OC | 48.7* | 19.5 | 19.6 | -8.8 | . | -2.4
COc1cccc(/C=C/C(=O)c2ccc3c(c2)OCCO3)c1OC | 9.1 | -22.5 | 4.1 | 4.1 | . | 71.2*
CN(C(=O)COC(=O)c1cnc(Cl)c(Cl)c1)C1CCCCC1 | 4.0 | -15.8 | 5.7 | -8.6 | . | 69.0*
O=C1c2cccc(-c3ccc(C(F)(F)F)cc3)c2C2CC=CCN12 (stereo not given) | 13.7 | . | . | . | . | 4.8
CCOc1ccc(Oc2c(/C=N/NC(=O)C3CC3)c(C)nn2-c2ccccc2)cc1 | 14.3 | -10.2 | -8.4 | -15.3 | 19.0 | -8.1
CC(C)c1ccc2oc(=O)cc(CN3CCOCC3)c2c1 | 2.8 | 15.6 | 8.8 | 9.8 | . | 7.8
COCc1ccc(-c2c(-c3cc(OC)cc(OC)c3)oc(=O)c3cc(OC)c(OC)cc23)cc1 | -182.3 | -3.8 | -2.8 | 0.5 | . | 6.2
CC1=NC(=O)C(N=Nc2ccccc2)N1c1ccccc1 (stereo not given) | 46.2* | -10.1 | 3.7 | -5.6 | 18.2 | 13.5
CN(C)S(=O)(=O)n1cc(/C=C(\NC(=O)c2ccccc2F)C(=O)N2CCCC2)c2ccccc21 | 6.3 | 2.8 | 2.6 | 12.9 | . | 2.3
CCOC(=O)Nc1ccc2c(c1)OCO2 | 6.4 | -32.2 | -6.4 | -10.8 | 13.1 | -28.9
COc1ccc(CC(N)c2csc(NC(=O)c3cc(C(C)(C)C)nn3Cc3ccccc3)n2)cc1 (stereo not given) | -53.1 | . | . | . | . | 50.4*
COc1ccc(NC(=O)c2cc3ccc(O)cc3o/c2=N\O)cc1 | 1.2 | 47.5 | 15.6 | 23.1 | . | 73.5*
CCN1CCN(Cc2ccc(NC(=O)c3ccc(C)c(NC(=O)c4cc(-c5ccc(Br)cc5)n[nH]4)c3)cc2C(F)(F)F)CC1 | 9.8 | -10.6 | -1.4 | -13.8 | 17.9 | 31.6
Nc1ccc(N2CCCCCC2)cc1 | . | 51.9* | 25.8 | 22.7 | 32.2 | .
CS(=O)(=O)c1nc(-c2ccc(Br)cc2)cc(-c2ccccc2)c1C#N | -89.4 | -38.0 | -1.1 | -8.8 | 31.4 | 88.4*
COc1ccc(NC(=O)c2sc(SCc3ccccc3)nc2N)cc1 | 15.5 | 13.6 | 15.3 | 0.7 | 11.9 | -9.8
COc1ccc(NS(=O)(=O)c2cccc(C(=O)N3CCCC(C)C3)c2)cc1 (stereo not given) | 14.3 | -5.6 | -7.0 | -0.2 | . | 9.6
CN(C)/C=C(\C=O)c1onc(-c2ccccc2Cl)c1C#N | -7.6 | -12.9 | -1.1 | -7.4 | -6.0 | -4.3
Nc1nc(N)c2cc(Sc3ccc(Cl)cc3)ccc2n1 | -477.9 | . | . | . | . | 72.7*
Cc1onc(-c2ccccc2Cl)c1C(=O)c1ccccc1 | 3.0 | -37.7 | -2.9 | -0.1 | -5.0 | -4.7
CC1(NC(=O)c2ccccc2)CCN(CCCc2ccccc2)C1=O (stereo not given) | 9.9 | 2.0 | 3.8 | 0.5 | . | -5.4
O=C(CN(c1cccc(C(F)(F)F)c1)S(=O)(=O)c1ccc(Cl)c([N+](=O)[O-])c1)NCc1ccccc1Cl | 19.0 | -21.6 | 1.2 | -14.1 | 66.5* | 2.0
SMILES | SENP8 block-1 | SENP6 inh | SENP7 inh | SENP8 block-2 | PPC-1+TRAIL kill | C8 TRAIL sens
COc1ccccc1NC(CC(=O)c1ccccc1)C(=O)OCC(=O)c1ccc(C)cc1 (stereo not given) | 13.5 | -9.2 | 4.8 | -1.0 | 0.3 | 65.0*
Oc1ccc(/C=N/N(c2ccccc2)c2ccccc2)c(O)c1O | 31.9* | 12.1 | 5.3 | 10.3 | . | 4.7
NC(N)=N/N=C/c1cccc(Cl)c1Cl | 14.1 | 10.5 | 2.9 | 2.9 | 17.0 | 0.2
Cc1cccc(N2CCN(C(=S)Nc3ccc4nc(N5CCN(C)CC5)cc(C)c4c3)CC2C)c1 (stereo not given) | -209.1 | -11.6 | 3.4 | -4.1 | 24.7 | 66.8*
CC1=CC2=NC(=O)/C(=C\c3cc(C)n(-c4ccccc4F)c3C)C(=N)N2O1 | -66.7 | 7.8 | 1.4 | 5.1 | 17.5 | 15.4
COc1ccc(C(=O)NNC(=O)C(=O)Nc2ccc(C)cc2)cc1 | 16.4 | -19.7 | -8.3 | -10.2 | . | 12.4
Cc1nn(-c2ccccc2)c(C)c1/C=N/NC(=O)c1cc(C23CC4CC(CC(C4)C2)C3)[nH]n1 | 20.2 | 8.7 | -4.0 | 3.0 | 14.0 | 64.0*
Cc1ccc(C(=O)COC(=O)COc2ccccc2O)cc1C | 26.6 | -8.8 | -16.0 | -21.8 | . | -2.6
O=C(CCl)Nc1cccc(Oc2ccccc2)c1 | 22.7 | -11.4 | -9.1 | -13.5 | 5.1 | 87.2*
CCCCN(C(=O)c1ccc(C)c(S(=O)(=O)N2CCOCC2)c1)c1c(N)n(CCCC)c(=O)[nH]c1=O | -13.1 | -4.1 | -0.7 | 0.1 | . | 17.1
CCCCCCCCCCCCCCCC[n+]1cccc(C(=O)N(CC)CC)c1 | 17.3 | -33.3 | 1.1 | -38.5 | 17.5 | 48.7
Nc1cc2sc(-c3ccc(C(=O)O)cc3)nc2cc1Cl | -308.0 | 97.2* | 100.4* | 97.7* | 50.7* | 57.0*
NC(=S)n1[nH]c(-c2ccc([N+](=O)[O-])cc2)c(N=Nc2cccc(Cl)c2)c1=O | 34.0 | 10.0 | -8.0 | 0.8 | 21.0 | 46.1
CCCCN1CCCCC1(C)C(=O)NCc1cccs1 (stereo not given) | 15.0 | . | . | . | . | 9.3
Cc1cccc(CC(=O)Nc2cc(C)c3c(=O)oc4ccccc4c3n2)c1 | -19.8 | -6.8 | 5.9 | 7.5 | 14.6 | 52.1*
Cc1c(NS(=O)(=O)c2cccc(C(=O)OCC(=O)N(C)C3CCCCC3)c2)c(=O)n(-c2ccccc2)n1C | 12.4 | -9.6 | 1.6 | -6.6 | -4.7 | -5.2
CC(C)N=c1cc2n(-c3ccc(Cl)cc3)c3ccccc3nc-2cc1Nc1ccc(Cl)cc1 | -16.6 | 20.4 | 10.8 | 12.4 | . | 80.6*
O=C(CSc1nnc(NC(=O)c2c(F)cccc2F)s1)NCC1CCCO1 (stereo not given) | -0.6 | -15.2 | -1.6 | -3.6 | . | -2.9
CCCc1cc2c(=O)c(-c3ccc4c(c3)OCCO4)coc2cc1OC(=O)c1ccco1 | 10.8 | 6.1 | -1.2 | 8.5 | 35.0 | 55.7*
O=C(CSc1nnc(SCc2ccccc2Cl)s1)N/N=C/c1ccc(C(=O)O)cc1 | 19.0 | 93.3* | 31.4 | 83.0* | 0.7 | -7.4
Cc1ccc(C)c(S(=O)(=O)Nc2ccccc2C(=O)Nc2ccc(S(=O)(=O)Nc3ncccn3)cc2)c1 | -451.3 | -1.7 | 4.9 | 1.0 | 19.9 | -12.2
COc1ccc2nc(C)cc(N/N=C/c3ccccc3)c2c1 | -388.5 | -1.9 | 2.6 | 0.5 | . | 52.8*
CN1C(=O)N(C)c2cccc3cccc1c23 | 10.6 | 1.2 | 6.8 | 0.9 | . | -9.3
Cc1ccc(C2=NN(C(=O)CCl)C(c3cccs3)C2)o1 (stereo not given) | -1.7 | -10.3 | -1.2 | -3.6 | -6.7 | 95.3*
O=C(O)COc1ccccc1/C=N/NC(=O)CSc1nnc(SCc2ccccc2)s1 | 21.6 | 56.2* | 14.0 | 24.4 | -5.8 | 1.0
COc1ccc(N=C2S/C(=C\c3ccc(Cl)c([N+](=O)[O-])c3)C(=O)N2CCN(C)C)cc1 | 27.8 | -16.2 | 0.6 | 1.9 | . | 80.4*
Nc1ccc2c(c1)C(=O)C(=O)c1ccccc1-2 | 141.9* | 88.7* | 98.1* | 97.2* | 32.7 | 96.9*
COC(=O)CSc1nnc(NC(=O)/C=C\c2ccc3c(c2)OCO3)s1 | -411.3 | -14.4 | 3.1 | 0.9 | 33.3 | 53.0*

Source: PubChem BioAssay (Sanford-Burnham Center for Chemical Genomics)
